From PubChem
MCF10A rereplic: inducers of DNA re-replication in MCF 10A breast cells | MCF 10A DNA re-replication, Hoechst nuclear intensity, 48 h | Potency, µM (doses to about 46.1 µM), without a hit: top-dose activity, positive = re-replication, usual class: activators | 2.9% of 350,000 active | AID 624296; also: potency is read from the fitted curve at half-maximal effect; % of control where 0% means no effect; nearly all actives have a fitted effect of over 50% in size
DT40 TDP1 no CPT: qHTS for Inhibitors of human tyrosyl-DNA phosphodiesterase 1 (TDP1): qHTS in cells in absence of CPT | DT40 Tdp1-/- hTDP1 cells, no CPT, ATP luminescence, 48 h | Potency, µM (titrated, usually from 46.2 µM), for inactives: at the top dose activity change, negative = growth inhibition, most hits filed as inhibitors | 15% of 420,000 active | AID 686978, 2013; also: potency is read from the fitted curve at half-maximal effect; % is scaled to controls: 0 for no effect and ±100 for the full control effect; nearly all actives have a fitted effect of over 55% in size
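Readout: luminescence from CellTiter-Glo after 30 min in the dark at RT. Cells: DT40 Tdp1-/- with stable hTDP1, 400/well. Exposure: compounds alone, ≥48 hr, 37 °C.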
TDP1 cell CPT: growth inhibition of DT40 Tdp1-/-;hTDP1 cells with camptothecin (screen for TDP1 inhibitors); chicken DT40 Tdp1-/-;hTDP1 cells + 20 nM CPT, ATP luminescence, 48 h; Potency, µM (highest dose often 46.2 µM), for the others: top-dose activity change, negative = growth inhibition, actives largely listed as inhibitors; 12% of 420,000 active; also: potency is read from the fitted curve at half-maximal effect; % is scaled to controls: 0 for no effect and ±100 for the full control effect; nearly all actives have a fitted effect of over 55% in size
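Chicken DT40 Tdp1-/- cells complemented with human TDP1, 400 cells/well, exposed to compounds plus 20 nM camptothecin for at least 48 h at 37 C; viability read as ATP content by CellTiter-Glo luminescence.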
Chronic BCR inh: inhibitors of chronic active B-cell receptor signaling. ABC-DLBCL IkBa-CBG/CBR reporter, luminescence ratio, 4 h. Potency, µM (top dose mostly 46.1 µM), for inactives: top-dose activity change, negative = inhibition, hits mostly inhibitors. 0.05% of 340,000 active. AID 493014; active = well fitted inhibition curve with a large enough effect in the signal ratio, with a control signal flat, not every such curve was filed as active; inconclusive = small, poorly fitted or top-dose-only effect, or effect the other way, or a change in a side signal; the % refers to the signal ratio;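 also: potency is read from the fitted curve at half-maximal effect; plate controls were basal doxycycline-induced cells for no effect and cells given 10 µM MG132 for full effect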
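Compounds up to 46 uM were incubated four hours with TMD8 cells whose green CBG68 luciferase is fused to IkappaBalpha; red CBR luminescence normalised the signal, and concentration-effect curves were fitted to fusion, red and ratio data.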
IL1B secr inh: inflammasome signaling inhibition, IL-1 beta readout; 4.7% of 360,000 active; activity change, % at 57.5 µM; THP-1 LPS/ATP IL-1B secretion, AlphaLISA, 16 h; hits give low values; AID 743279; in the data active = activity change below about -50%; inconclusive = mostly about -30% to -49%; also: % is scaled to controls: 0 for no effect and ±100 for the full control effect
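THP-1 cells pretreated 1 hr with compounds (up to 57.5 uM final), then stimulated with LPS (250 ng/mL final) plus ATP (1.25 mM final); secreted IL-1B measured by AlphaLISA after 16 hr, decreased signal indicating inhibition.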
SW480 rerep: DNA re-replication induction in SW480 cells | 1.8% of 340,000 active | SW480 DNA re-replication, Hoechst DNA content imaging, 48 h | AID 624297 | Potency, µM (doses to about 46.1 µM), for inactives: at the top dose re-replication activation, actives largely listed as activators; also: potency is read from the fitted curve at half-maximal effect; % of control where 0% means no effect; nearly all actives have a fitted effect of over 55% in size
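Image-based DNA-content assay: after two days of treatment, nuclei were labelled with the DNA dye Hoechst and imaged, and hits were compounds raising the count of nuclei showing high fluorescence intensity.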
* marks the source's active call; other numbers are inactive results; ? = inconclusive; . = not tested or not shown; ! = not confirmed by another sample; [ ] = dose if it differs, or a comment. Compounds with a hit are over-represented: about 19% of the library has one in this group of screens. Unless noted, calls follow the shape of the dose curve; as a rule, active = well fitted curve in the direction sought with a large enough effect; inconclusive = small, poorly fitted or top-dose-only effect, or another doubt; inactive = no such curve, though single readings can be large; an effect the other way counts as inactive or inconclusive.

SMILES	MCF10A rereplic	DT40 TDP1 no CPT	TDP1 cell CPT	Chronic BCR inh	IL1B secr inh	SW480 rerep
CCc1oc(C(=O)O)cc1COC	5%	5%	-1%	2%	21	-2%
Cc1ccc(NC(=O)c2ccc(-c3nn(C)c(=O)c4ccccc34)cc2)cc1	4%	?	21µM*	?	-8	-1%
COc1ccccc1NC(=O)CN(c1ccc(C(C)C)cc1)S(=O)(=O)c1c(C)noc1C	.	23µM*	18µM*	.	.	.
Cc1ccc2nc3sc(C(=O)NCc4ccco4)c(N)c3cc2c1	?	-1%	-11%	?	-8	3%
COc1ccc(CCNC(=S)Nc2ccc(OC)cc2)cc1	6%	?	?	-1%	2	-2%
COc1cc(-c2nc(S(=O)(=O)c3ccc(Cl)cc3)c(N3CCOCC3)o2)cc(OC)c1OC	14%	16µM*	?	-5%	-29	3%
Cn1cccc1-c1cc2n(n1)CCC(=O)N2CC(=O)Nc1ccc(F)cc1Cl	.	0%	-9%	.	.	.
O=C1Nc2ccccc2SC(c2ccccc2)C1O (stereo not drawn)	10%	?	23µM*	?	36	-1%
CCN(CC)c1ccc(SS(=O)(=O)O)cc1	-3%	-28%	-9%	0%	-71*!	4%
CCOc1ccc(CNC(=O)c2ccc3c(c2)nc2n3CCC(C)C2)cc1OC (stereo not drawn)	.	-4%	2%	.	.	.
COc1ccc(CCNCc2ccccc2N2CCCC2)cc1	20%	?	18µM*	-4%	?	12%
Cc1nc(/N=C(\N)NC(=O)N2c3ccccc3Sc3ccccc32)nc2ccccc12	14%	?	?	-1%	8	-2%
Cc1cc(-c2ccc(S(=O)(=O)Nc3ccc(Br)c(C)c3)s2)on1	.	15µM*	23µM*	.	.	.
CC(=O)c1ccc(OC2(C)CCN(Cc3csc4ccccc34)C2)cc1 (stereo not drawn)	.	?	?	.	-1	.
CCCN(CCC)S(=O)(=O)c1ccc(Cl)c([N+](=O)[O-])c1	?	15µM*	?	?	-103*	6%
CC(C)NC(=O)CSc1cn(CC(=O)N2CCCCCC2)c2ccccc12	.	-21%	-13%	.	.	.
CCc1cccc(CC)c1NC(=S)/C(=C(\[O-])c1ccc(Cl)s1)[n+]1ccccc1	-36%[9.22 µM]	1.8µM*	2.3µM*	1%	-29	-23%
COc1cccc(CN(C)C(=O)COc2cccc3c2OC(C)(C)C3)c1OC	0%	?	?	.	-17	52%
Cc1ccc2[nH]c(O)c(N=Nc3nc4ccccc4s3)c2c1	-9%	7.3µM*	10µM*	13%	18	1%
O=C(COc1ccc(Cl)cc1)Nc1cccc(S(=O)(=O)NC2=NCCCCC2)c1	9%	?	?	-23%	-10	-4%
Cc1cc(C)nc(NC(=O)/C=C/c2ccc(Cl)cc2Cl)c1	?	13µM*	?	2%	-53*	-31%
CCOC(=O)N1CCN(Cc2ccc3c(c2)CN(C(=O)c2noc4c2CCCC4)CCO3)CC1	.	21µM*	-13%[9.04 µM]	.	.	.
Cc1cc(F)ccc1NC(=O)CCc1ccc(S(=O)(=O)N2CCOCC2)cc1	0%	1%	-21%	2%	12	3%
CN(C)S(=O)(=O)c1cccc(NC(=O)COC(=O)CCSc2ccc(Cl)cc2)c1	-2%	-16%	18%	24%	40	-5%
OC[C@H]1O[C@@H](O[C@@H]2[C@@H](CO)O[C@](O)(CO)[C@H]2O)[C@H](O)[C@@H](O)[C@H]1O	.	-7%	-11%	.	.	.
SMILES	MCF10A rereplic	DT40 TDP1 no CPT	TDP1 cell CPT	Chronic BCR inh	IL1B secr inh	SW480 rerep
O=C(Nc1ccccc1)OCCc1ccccn1	0%	-4%	-1%	.	-21	-8%
O=C(Nc1ccccc1C(=O)N1CCCC1)c1ncoc1-c1cccc(Cl)c1	?	?	?	?	-3	?
CS(=O)(=O)N1CCCCC1c1cc(C(=O)NCc2ccc(Cl)c(Cl)c2)no1 (stereo not drawn)	.	?	?	.	-5	.
COc1ccc(CNC(=O)C[C@H]2C[C@H](C(=O)N(C(C)C)C(C)C)[C@@]3(C)c4[nH]c5ccc(Cl)cc5c4CCN3C2=O)cc1OC	?	18µM*	18µM*	?	-24	?
COc1cc(C(=O)NCC(c2cccs2)N2CCOCC2)ccc1OCc1ccc(Cl)cc1 (stereo not drawn)	.	3.7µM*	6.5µM*	.	?	.
COc1ccc(-c2cc(C(=O)NCc3ccco3)c3ccccc3n2)cc1OC	?	18µM*	?	.	4	1%
Cc1nn(C)c(C)c1Sc1ccc(Br)cc1	9%	?	-25%	-2%	11	-3%
CC1CCN(CCCOc2ccc(Br)cc2Cl)CC1	15%	-26%	-12%	-2%	-60*	0%
CC(C)c1ccc(NC(=O)c2cccnc2)cc1	-5%	-17%	-28%	-2%	22	1%
Cc1cccc(N2Cc3ccc(Br)cc3C2)c1	-2%	7%	-6%	.	10	-1%
CCOc1ccc(-c2c(=O)n(OCc3ccccc3Br)c3ccccc3[n+]2[O-])c(OCC)c1	3%	23µM*	?	-1%	6	-3%
O=C1S/C(=C/c2ccc(N3CCOCC3)o2)C(=O)N1Cc1ccc(F)cc1	10%	?	?	8%	-22	6%
Cc1ccc(S(=O)(=O)NC(=O)Nc2cccc([N+](=O)[O-])c2)cc1	-2%	8%	2%	-2%	25	-30%
COc1cccc(N2CCN(C(=O)c3ccc(C)c(NC(=O)c4nsc5ccccc45)c3)CC2)c1	.	18µM*	?	.	.	.
COc1ccc(CNc2ncncc2-c2ccccc2Cl)c(OC)c1	.	-17%	-2%	.	.	.
COc1ccccc1N1CCN(C(=O)c2oc3cc(C)cc(C)c3c2C)CC1	?	26µM*	?	-4%	1	-3%
CCCCCNC(=O)C1CCC(Cn2c(=O)c3sccc3n(CC(=O)NCc3cccc(OC)c3OC)c2=O)CC1 (stereo not drawn)	.	-5%	1%	.	.	.
CC(NC(c1ccccc1)c1ccccc1)C(=O)N1CCCc2ccccc21 (stereo not drawn)	?	10µM*	12µM*	?	-5	-2%
CCOC(=O)c1c(C)[nH]c(C)c1C(=O)COC(=O)c1cc2ccccc2cc1OC	7%	23µM*	?	-16%	-11	-2%
